# Source: PubChem BioAssay
# Pf Dd2 growth = qHTS Primary assay for Inhibitors of Plasmodium falciparum Dd2 growth in vitro | AID 1347417, 2020 | hit rate 4.3% among 120,000 | P. falciparum Dd2 growth, SYBR Green, 72 h | Potency, µM (highest dose often 28.9 µM), usual class: inhibitors; active means well fitted inhibition curve with a large enough effect; further: nearly all actives have a fitted effect of over 65% in size
#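 Infected erythrocytes (Dd2, 0.3% parasitemia, 2.5% hematocrit final) are added to compound in RPMI-1640/Albumax II medium, grown 72 h at 37C in low oxygen, then lysed with saponin/Triton-X containing SYBR Green and read by fluorescence.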
# Hits are given with their value; - = inactive. Only a selection was taken, and hits are over-represented in it overall.
SMILES,Pf Dd2 growth
Cc1nc(-c2ccc(C(F)(F)F)cc2)cc([C@H]2CN3CC[C@H]2C[C@@H]3CNS(C)(=O)=O)n1,-
O=C([C@@H]1C[C@H](F)CN1S(=O)(=O)Cc1ccccc1)N1CCCCC1,-
Cn1c(=O)c2ccnn2c2ccc(C(=O)Nc3ccc(N4CCOCC4)cc3)cc21,-
CCOc1ccccc1NC(=O)Cn1c(-c2ccc(F)cc2)nc(C)cc1=O,-
COCCCNc1ccc2nnc(-c3ccc(F)cn3)n2n1,-
O=C(NCc1ccnc2[nH]ccc12)C1CCCC1,-
CC1CCN(C(=O)c2cc3c(s2)CCC(C(=O)O)C3)CC1 (centres undefined),-
O=C(Nc1cccc(NC(=O)c2ccccc2F)c1)c1ccccc1,-
COc1ccccc1NC(=O)Nc1cccc(-c2nnc3n2CCCC3)c1,-
COCCNC(=O)C1CCN(C(=O)C2CN(c3ccc(OC)cc3)C(=O)N2)C1 (centres undefined),-
CCOc1ccc(NC(=O)N2CCc3cc(OC)c(OC)cc3C2CNC(C)=O)cc1 (centres undefined),-
O=C(NCC1CCN(Cc2ccccc2Cl)CC1)c1cc2ccc3cccnc3c2[nH]1,7.94µM
O=C1Cc2c(-c3cccc4ccccc34)n[nH]c2CN1CCOc1ccccc1,-
CS(=O)(=O)N1C[C@H]2CCN(C(=O)c3cc(Cl)ccc3F)C[C@H]21,-
O=C(c1ccc2c(c1)OCO2)N1CCC(Cc2nc(-c3ccccc3)no2)CC1,-
Cn1nc(-c2ccc3ccccc3c2)cc1[C@H]1CN2CC[C@H]1C[C@@H]2CNC(=O)NCc1ccccc1,7.9µM
Cc1ccccc1Nc1nc(-c2cccc(Cl)c2)c2c(n1)-c1ccccc1OC2,-
CCOC(=O)c1ccccc1NC(=O)c1cc2ccc3cccnc3c2[nH]1,-
Cc1cc(CN2CCC3(CC2)CC(=O)c2ccc(Cl)cc2O3)no1,-
COc1ccc(-c2nc3c(c(=O)[nH]2)CCNC3)cc1,-
COc1cccc(CN2C(=O)C3(SCC(=O)N3c3ccc(C)c(Cl)c3)c3ccccc32)c1 (centres undefined),-
CCOc1ccccc1NC(=O)Cc1csc(COc2cccc(C)c2)n1,11.2µM
COCCn1c(C)cc(C(=O)N2[C@H]3CC[C@@H]2c2cnc(-c4ccc(F)cc4)nc2C3)c1C,11µM
COc1ccc(C(=O)N2CCC(Cc3nc(-c4ccc(F)cc4)no3)CC2)cc1F,-
N#Cc1ccccc1S(=O)(=O)N[C@H]1CO[C@H]2[C@@H]1OC[C@H]2OC(=O)NC1CCCCC1,-
SMILES,Pf Dd2 growth
CCc1ccc(-n2c(-c3ccccc3)c(C)n3c4c(=O)n(C)c(=O)n(C)c4nc23)cc1,-
CCOCCOC1CCN(C(=O)NCCc2ccccc2)CC1,-
CNC(=O)N1CCCCCCn2c(nnc2-c2ccc(F)cc2)CC1,-
CCc1ccccc1NC(=O)N1C[C@@H](F)C[C@H]1C(=O)N1CCc2ccccc2C1,3.2µM
Cc1ccc(CNC(=O)C2CCN(c3cn[nH]c(=O)c3)C2)cc1 (centres undefined),-
Cc1cc(CNC(=O)Cc2nonc2C)c2[nH]c(-c3ccccc3)c(C)c2c1,-
CC(C)(C)NC(=O)N1CCC2(CC1)C(=O)N(CC(=O)NCC1CCCO1)CN2c1ccccc1 (centres undefined),-
CCCOc1ccc(C(=O)NCC(c2ccc(OC)cc2)N2CCCCC2)cc1 (centres undefined),-
CC1Oc2ccc(NC(=O)c3ccc([N+](=O)[O-])cc3)cc2CN(Cc2ccccc2F)C1=O (centres undefined),-
Cc1cn2nc(C(=O)N3CCC(NC(=O)c4cccc(C#N)c4)CC3)cc2c(=O)[nH]1,2.82µM
COc1ccc(-c2noc(CC3CCN(C(=O)c4cc(F)cc(F)c4)CC3)n2)cc1,-
O=C(Cc1c[nH]c2ncc(-c3ccccc3)cc12)NCc1cnccn1,-
COc1ccc(-c2noc(CC3CCN(C(=O)c4ccc5c(c4)OCO5)CC3)n2)cc1,11µM
CN(C)C[C@@H]1CN(c2ccccn2)C[C@H]1NC(=O)c1ccsc1,-
CC1CCN(c2nc3ccc(C(=O)NCc4ccccc4)cc3s2)CC1,-
COc1cc2c(cc1OC)C(CNC(=O)C1CC1)N(C(=O)NC(C)C)CC2 (centres undefined),-
COCC[C@]1(O)CCN(C(=O)c2ccc(Cl)cc2F)C[C@H]1C,-
COc1cc2c(cc1OCc1ccccc1)NC(=O)C21CCN(Cc2ccncc2)CC1,12.6µM
Cc1cnc(C2CCN(S(=O)(=O)c3ccccc3)C2)n1C(C)C (centres undefined),4µM
CCc1noc(Cn2nc(-c3ccccc3)c3ccccc3c2=O)n1,-
CC1Oc2ccc(NC(=O)c3ccc4c(c3)OCO4)cc2CN(Cc2ccccc2)C1=O (centres undefined),-
COc1cccc(Nc2cc3c(cn2)NCCN(Cc2ccccc2)C3)c1,-
COCC1CN(C(C)=O)CC12CCN(Cc1ccc(F)cc1)CC2 (centres undefined),-
COc1cc2c(cc1Oc1ccccc1)NC(=O)C21CCN(Cc2ccccc2)CC1,-
CCOCc1nc(C2CCCN2S(=O)(=O)c2cccnc2)no1 (centres undefined),-
